Test results as given in PubChem BioAssay (EPA / NIEHS).
Values joined by “and” are separate entries in the source; they are usually repeats but may differ in a detail not shown here. Equal values may be shown once. Where a structure was tested more than once in an assay, its records may differ in their call. Active and inactive are the calls of the source. Rule for the calls: active = hit-call score of the fitted dose curve at least 0.9, where 1 is the maximum; inactive = score below 0.9.

What follows are compounds tested on urokinase plasminogen activator (uPA), PLAU (gene 5328) (assay: BSK_KF3CT_uPA: BioMAP Diversity Plus: KF3CT Assay for urokinase plasminogen activator (uPA) Biomarker Activity (AID 2283075)). Conditions: primary human keratinocytes with fibroblasts; actives raise or lower the signal.
Procedure: BSK_KF3CT is a cell-based, multiplexed-readout assay that uses keratinocytes and foreskin fibroblasts, a human skin primary cell co-culture, with measurements taken at 24 hours after chemical dosing in a 96-well plate.BSK_KF3CTA is an assay component measured in the BSK_KF3CT assay. It measures uPA antibody related to regulation of gene expression using ELISA technology.Data from the assay component BSK_KF3CTA was analyzed into 1 assay endpoint. This assay endpoint, BSK_KF3CTA, was analyzed with bidirectional fitting relative to DMSO as the negative control and baseline of activity. Using a type of binding reporter, gain or loss-of-signal activity can be used to understand changes in the signaling as they relate to the gene PLAU. Furthermore, this assay endpoint can be referred to as a primary readout, because this assay has produced multiple assay endpoints where this one serves a signaling function. To generalize the intended target to other relatable targets, this assay endpoint is annotated to the protease intended target family, where the subfamily is serine protease.
The levels of cell surface (or secreted, indicated by the prefix "s") biomarker endpoints were measured by ELISA. Overt cytotoxicity to cells in confluent adherent cultures (all systems other than the BT system) was assessed by measuring total protein levels using sulforhodamine B (SRB) staining in parallel cultures at the time of biomarker measurements, indicated as SRB endpoints. For proliferation assays for adherent cell types, individual cell types are cultured at sub-confluence and relative cell numbers quantified by SRB staining at time points optimized for each system (48 h: 3C and CASM3C systems; 72 h: BT and HDF3CGF systems; 96 h: SAg system). SRB was performed by staining cells with 0.1% SRB after fixation with 10% TCA and reading wells at 560 nm.Viability and proliferation of PBMC (T cells) was quantified by Alamar Blue reduction for the SAg and BT systems. For PBMC viability (referred to as PBMC Cytotoxicity within the assay endpoint names), cells were plated (75,000/well in a 96-well plate) and then chemical samples added for 1 h before addition of activators, SEB and TSST-1 (20 ng/mL final concentration each). Cells were incubated for 90 h. Then, Alamar Blue (20 uL/well) (Invitrogen, Cat DAL1100) was added for 6 h, and the plates were read with a fluorescence microplate reader at 546/580 nm (excitation/emission). For PBMC proliferation, cells were plated and activated as above but incubated for only 16 h prior to addition of Alamar Blue. Plates were read after 6 h.
In the case of `c1ccc(NNc2ccccc2)cc1`, the outcome was “inactive”.
`Cn1cc(-c2ccccc2)c(=O)c(-c2cccc(C(F)(F)F)c2)c1` was tested, and the outcome was “inactive”.
For `[As]#[In]`, the outcome was “inactive”.
In the case of `CCN(CC)CCO`, the outcome was “inactive”.
`O=C(N[C@H](c1ccccc1)[C@@H]1CN2CCC1CC2)c1c(Cl)ccc(C(F)(F)F)c1Cl` was tested, and the AC50 was 42.7 µM (active).
For `N#CC(Br)(Br)C(N)=O`, the outcome was “inactive”.
`CC(C)(C)OOC(=O)c1ccccc1` was tested, and the outcome was “inactive”.
For `CN(C)c1ccc(C(=O)c2ccc(N(C)C)cc2)cc1`, the outcome was “inactive”.
For `CC(C)COC(=O)c1ccccc1C(=O)OCC(C)C`, the outcome was “inactive”.
For `Cc1ccc([N+](=O)[O-])cc1`, the outcome was “inactive”.
With `CC(C)(OOC(C)(C)c1ccccc1)c1ccccc1` the outcome was “inactive”.
For `ClC1=C(Cl)C2(Cl)C3C(Cl)C=CC3C1(Cl)C2(Cl)Cl` (stereo not given), the AC50 was 31 µM (active).
For `O=P(OCCCl)(OCCCl)OCCCl`, the outcome was “inactive”.
With `CN(C)c1ccccc1` the outcome was “inactive”.
For `C1=Cc2cccc3cccc1c23`, the outcome was “inactive”.
For `Cc1cc(N=Nc2ccccc2C)ccc1N`, the AC50 was 39.2 µM (active).
In the case of `Nc1ccc(N=Nc2ccccc2)cc1`, the outcome was “inactive”.
In the case of `CCOC(=O)[C@]1(c2ccccc2)Oc2ccccc2[C@@H]1N`, the outcome was “inactive”.
`C[N+](C)(C)CC1CO1` (stereo not given) was tested, and the outcome was “inactive”.
`COC(=O)c1ccccc1N` was tested, and the outcome was “inactive”.
In the case of `c1ccc(C2CO2)cc1` (stereo not given), the outcome was “inactive”.
`OCCOCCO` was tested, and the outcome was “inactive”.
`O=Cc1ccco1` was tested, and the outcome was “inactive”.
In the case of `O=C(Nc1ccccc1)c1ccccc1I`, the outcome was “inactive”.
With `CCC[CH2][Sn]([Cl])([CH2]CCC)[CH2]CCC` the AC50 was 0.148 µM (active).
In the case of `ClC1=C(Cl)[C@]2(Cl)[C@H]3[C@H]([C@@H]4C=C[C@H]3C4)[C@@]1(Cl)C2(Cl)Cl`, the AC50 was 28.7 µM (active).
In the case of `Nc1ccc(Cl)cc1N`, the outcome was “inactive”.
`O=[N+]([O-])c1ccc(Oc2ccc(Cl)cc2Cl)cc1` was tested, and the outcome was “inactive”.
`CCCCC(CC)COC(=O)c1ccc(C(=O)OCC(CC)CCCC)c(C(=O)OCC(CC)CCCC)c1` (stereo not given) was tested, and the outcome was “inactive”.
For `C=CCc1ccc2c(c1)OCO2`, the outcome was “inactive”.
`CO[C@@H]1[C@H](OC(=O)NC(=O)CCl)CC[C@]2(CO2)[C@H]1[C@@]1(C)O[C@@H]1CC=C(C)C` was tested, and the outcome was “inactive”.
`Oc1ccccc1Cl` was tested, and the outcome was “inactive”.
With `N#CC(Br)Br` the outcome was “inactive”.
In the case of `CS(=O)(=O)NC(=O)c1cc(Oc2ccc(C(F)(F)F)cc2Cl)ccc1[N+](=O)[O-]`, the outcome was “inactive”.
In the case of `CCNS(=O)(=O)C(F)(F)C(F)(F)C(F)(F)C(F)(F)C(F)(F)C(F)(F)C(F)(F)C(F)(F)F`, the AC50 was 50.5 µM (active) and 47.5 µM (active) and the outcome was “inactive”.
`CCC(C)c1ccc(O)cc1` (stereo not given) was tested, and the outcome was “inactive”.
`COP(=S)(OC)SCN1C(=O)c2ccccc2C1=O` was tested, and the outcome was “inactive”.
With `O=C(O)C1C2CCC(O2)C1C(=O)O` (stereo not given) the outcome was “inactive”.
For `c1ccc(N=Nc2ccccc2)cc1`, the outcome was “inactive”.
